Results reported in the supplement of paper PMC10849652.
The full data set covers some 7,900 targets. This sample favours those with a hit. About 0.6% of all pairs of compound and target were hits.

Key:
Experiment in all cases: log2 fold change, soluble protein after heating vs DMSO (PISA); higher = thermal stabilisation; K562 cells, 10 uM, 30 min; active = over 0.2 and 3.5 SD of the protein, either way, in both replicates (recomputed)
[1] = compound: C1=CC=C(C=C1)[C@H](COC2=CC3=C(C=C2)NC(=O)N3)NC(=O)C4=CC=CN(C4=O)CC5=CC(=C(C=C5)F)F
In short: (§1)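 For each measurement, 10 μM compound was applied for 30 min to K562 cells at 2×10^6 cells/mL. Aliquots were heated for 3 min across 48°C-58°C, pooled, and extracted in PBS with 0.5% NP-40 at 4°C; the supernatant after 21,000xg for 90 min was soluble protein. This was quantified by TMTpro 16plex LC-MS/MS with channel sums equalised, and thermal stability was reported relative to control samples from duplicates, on a log2 fold-change scale.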

[2] = compound: CC1=C(SC2=C1C(=N[C@H](C3=NN=C(N32)C)CC(=O)N)C4=CC=C(C=C4)Cl)C
In short: as §1

[3] = compound: CC1=C2C(=CC=C1)N=C(N(C2=O)C3=CC=CC=C3C)CN4C=NC5=C(N=CN=C54)N
In short: as §1

[4] = compound: Cc1sc2c(c1C)C(c1ccc(Cl)cc1)=N[C@@H](CC(=O)OC(C)(C)C)c1nnc(C)n1-2
In short: as §1

[5] = compound: c1ccc([C@@H]2C[C@H]2NC2CCNCC2)cc1
In short: as §1

Chain of UniProt P98082 (P98082 whole entry, looked up): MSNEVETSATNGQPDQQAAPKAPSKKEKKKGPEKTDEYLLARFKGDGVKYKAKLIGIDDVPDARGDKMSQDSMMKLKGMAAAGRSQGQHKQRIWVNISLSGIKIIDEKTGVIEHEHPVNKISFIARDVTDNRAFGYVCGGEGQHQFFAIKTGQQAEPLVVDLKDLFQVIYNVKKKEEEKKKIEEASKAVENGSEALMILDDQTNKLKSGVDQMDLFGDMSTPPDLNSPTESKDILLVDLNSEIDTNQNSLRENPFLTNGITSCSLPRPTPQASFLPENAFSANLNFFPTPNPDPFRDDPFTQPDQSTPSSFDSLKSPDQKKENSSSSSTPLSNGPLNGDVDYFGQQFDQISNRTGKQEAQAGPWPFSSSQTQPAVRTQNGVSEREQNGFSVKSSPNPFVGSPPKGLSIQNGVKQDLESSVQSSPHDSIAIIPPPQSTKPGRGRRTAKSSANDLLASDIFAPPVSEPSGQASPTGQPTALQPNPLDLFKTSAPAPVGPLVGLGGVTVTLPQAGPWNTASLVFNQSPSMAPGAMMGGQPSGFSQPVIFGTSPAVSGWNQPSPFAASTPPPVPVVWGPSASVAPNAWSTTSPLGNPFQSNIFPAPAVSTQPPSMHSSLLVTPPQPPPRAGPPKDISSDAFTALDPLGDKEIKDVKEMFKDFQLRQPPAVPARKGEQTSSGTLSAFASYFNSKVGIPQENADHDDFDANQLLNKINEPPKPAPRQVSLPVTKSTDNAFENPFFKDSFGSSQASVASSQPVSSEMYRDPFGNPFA
Chain of UniProt Q8N128 (Q8N128 whole entry, looked up): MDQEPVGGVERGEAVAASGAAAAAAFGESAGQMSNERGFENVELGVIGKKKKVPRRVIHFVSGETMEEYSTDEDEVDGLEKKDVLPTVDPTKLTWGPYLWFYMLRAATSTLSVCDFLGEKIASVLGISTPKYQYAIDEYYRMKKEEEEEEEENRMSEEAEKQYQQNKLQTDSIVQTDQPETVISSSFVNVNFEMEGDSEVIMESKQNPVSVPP
Chain of UniProt Q9Y5Q0 (Q9Y5Q0 whole entry, looked up): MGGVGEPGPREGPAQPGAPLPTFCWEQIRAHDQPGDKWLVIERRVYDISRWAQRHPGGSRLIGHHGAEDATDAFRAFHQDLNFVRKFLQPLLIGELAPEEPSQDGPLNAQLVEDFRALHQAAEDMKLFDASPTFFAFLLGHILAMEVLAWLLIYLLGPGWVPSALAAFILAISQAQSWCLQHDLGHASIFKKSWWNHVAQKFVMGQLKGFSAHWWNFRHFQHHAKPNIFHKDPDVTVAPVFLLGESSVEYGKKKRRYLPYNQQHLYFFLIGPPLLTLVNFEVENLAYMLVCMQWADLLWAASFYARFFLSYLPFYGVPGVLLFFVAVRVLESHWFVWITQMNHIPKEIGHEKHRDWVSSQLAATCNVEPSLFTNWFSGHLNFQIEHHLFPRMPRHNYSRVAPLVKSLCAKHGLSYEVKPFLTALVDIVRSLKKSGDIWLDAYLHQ
Chain of UniProt O00148 (O00148 whole entry, looked up): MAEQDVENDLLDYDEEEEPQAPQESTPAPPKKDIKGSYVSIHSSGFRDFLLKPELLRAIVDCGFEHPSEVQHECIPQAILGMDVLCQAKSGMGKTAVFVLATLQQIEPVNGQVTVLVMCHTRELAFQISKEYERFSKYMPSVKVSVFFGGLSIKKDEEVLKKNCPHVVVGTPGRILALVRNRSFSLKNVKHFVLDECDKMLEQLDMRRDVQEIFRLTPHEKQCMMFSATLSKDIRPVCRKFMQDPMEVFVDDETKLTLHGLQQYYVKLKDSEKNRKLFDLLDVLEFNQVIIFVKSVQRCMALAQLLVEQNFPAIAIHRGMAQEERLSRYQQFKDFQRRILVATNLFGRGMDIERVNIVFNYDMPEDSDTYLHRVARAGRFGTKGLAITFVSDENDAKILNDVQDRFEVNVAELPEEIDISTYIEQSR
Chain of UniProt P34913 (P34913 whole entry, looked up): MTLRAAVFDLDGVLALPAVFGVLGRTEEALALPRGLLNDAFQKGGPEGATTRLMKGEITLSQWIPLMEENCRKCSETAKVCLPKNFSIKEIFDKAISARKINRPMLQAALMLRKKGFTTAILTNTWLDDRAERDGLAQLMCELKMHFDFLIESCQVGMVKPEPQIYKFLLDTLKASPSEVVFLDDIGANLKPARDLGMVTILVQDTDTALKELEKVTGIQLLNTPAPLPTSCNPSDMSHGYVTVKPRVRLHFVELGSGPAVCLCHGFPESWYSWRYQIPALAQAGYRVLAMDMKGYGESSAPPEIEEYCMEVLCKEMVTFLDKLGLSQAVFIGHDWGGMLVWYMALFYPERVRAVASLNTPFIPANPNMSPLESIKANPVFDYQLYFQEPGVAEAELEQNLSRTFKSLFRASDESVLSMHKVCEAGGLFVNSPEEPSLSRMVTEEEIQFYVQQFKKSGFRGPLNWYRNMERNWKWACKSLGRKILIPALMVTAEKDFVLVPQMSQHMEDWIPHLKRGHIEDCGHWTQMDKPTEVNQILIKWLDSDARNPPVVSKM
Chain of UniProt Q15392 (Q15392 whole entry, looked up): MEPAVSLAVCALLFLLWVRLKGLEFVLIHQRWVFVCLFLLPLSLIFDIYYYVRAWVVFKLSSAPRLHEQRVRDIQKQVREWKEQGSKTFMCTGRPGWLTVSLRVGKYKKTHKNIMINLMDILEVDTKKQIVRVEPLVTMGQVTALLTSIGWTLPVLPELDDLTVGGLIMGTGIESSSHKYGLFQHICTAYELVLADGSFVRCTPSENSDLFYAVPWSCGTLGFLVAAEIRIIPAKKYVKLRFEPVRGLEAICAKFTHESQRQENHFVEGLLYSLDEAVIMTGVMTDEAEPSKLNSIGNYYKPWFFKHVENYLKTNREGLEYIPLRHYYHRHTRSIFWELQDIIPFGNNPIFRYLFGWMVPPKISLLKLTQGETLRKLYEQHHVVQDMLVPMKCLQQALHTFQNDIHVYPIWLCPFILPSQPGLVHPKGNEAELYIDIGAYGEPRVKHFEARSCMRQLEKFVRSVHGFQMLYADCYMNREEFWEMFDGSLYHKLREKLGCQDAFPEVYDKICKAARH
Chain of UniProt Q9NRY5 (Q9NRY5 whole entry, looked up): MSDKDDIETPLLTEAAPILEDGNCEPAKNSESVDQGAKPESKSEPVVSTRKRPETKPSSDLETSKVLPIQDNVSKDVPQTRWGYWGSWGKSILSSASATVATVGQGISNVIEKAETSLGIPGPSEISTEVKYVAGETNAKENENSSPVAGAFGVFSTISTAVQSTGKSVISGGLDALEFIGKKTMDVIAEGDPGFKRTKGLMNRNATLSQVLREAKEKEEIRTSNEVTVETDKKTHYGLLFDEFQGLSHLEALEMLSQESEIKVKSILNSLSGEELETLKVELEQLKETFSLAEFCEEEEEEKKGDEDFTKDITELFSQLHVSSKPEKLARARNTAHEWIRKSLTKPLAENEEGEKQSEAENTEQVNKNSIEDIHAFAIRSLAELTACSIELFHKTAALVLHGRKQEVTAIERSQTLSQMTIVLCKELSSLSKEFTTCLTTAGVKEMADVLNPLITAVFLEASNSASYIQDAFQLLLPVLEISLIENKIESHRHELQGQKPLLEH
Chain of UniProt P68104 (P68104 whole entry, looked up): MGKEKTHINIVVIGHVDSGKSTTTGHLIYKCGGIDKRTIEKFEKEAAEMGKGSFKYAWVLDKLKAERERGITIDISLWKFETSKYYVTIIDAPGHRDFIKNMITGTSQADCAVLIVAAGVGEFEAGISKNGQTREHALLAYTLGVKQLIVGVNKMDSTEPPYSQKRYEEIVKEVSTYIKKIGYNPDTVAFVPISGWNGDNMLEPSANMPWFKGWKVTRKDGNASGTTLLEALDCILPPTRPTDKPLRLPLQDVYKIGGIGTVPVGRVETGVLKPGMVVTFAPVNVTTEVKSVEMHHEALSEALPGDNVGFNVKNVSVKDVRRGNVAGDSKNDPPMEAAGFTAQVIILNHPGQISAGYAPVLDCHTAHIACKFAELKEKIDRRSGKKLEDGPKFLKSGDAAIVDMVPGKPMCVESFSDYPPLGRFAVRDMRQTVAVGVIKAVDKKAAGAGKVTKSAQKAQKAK
Chain of UniProt Q9NQI0 (Q9NQI0 whole entry, looked up): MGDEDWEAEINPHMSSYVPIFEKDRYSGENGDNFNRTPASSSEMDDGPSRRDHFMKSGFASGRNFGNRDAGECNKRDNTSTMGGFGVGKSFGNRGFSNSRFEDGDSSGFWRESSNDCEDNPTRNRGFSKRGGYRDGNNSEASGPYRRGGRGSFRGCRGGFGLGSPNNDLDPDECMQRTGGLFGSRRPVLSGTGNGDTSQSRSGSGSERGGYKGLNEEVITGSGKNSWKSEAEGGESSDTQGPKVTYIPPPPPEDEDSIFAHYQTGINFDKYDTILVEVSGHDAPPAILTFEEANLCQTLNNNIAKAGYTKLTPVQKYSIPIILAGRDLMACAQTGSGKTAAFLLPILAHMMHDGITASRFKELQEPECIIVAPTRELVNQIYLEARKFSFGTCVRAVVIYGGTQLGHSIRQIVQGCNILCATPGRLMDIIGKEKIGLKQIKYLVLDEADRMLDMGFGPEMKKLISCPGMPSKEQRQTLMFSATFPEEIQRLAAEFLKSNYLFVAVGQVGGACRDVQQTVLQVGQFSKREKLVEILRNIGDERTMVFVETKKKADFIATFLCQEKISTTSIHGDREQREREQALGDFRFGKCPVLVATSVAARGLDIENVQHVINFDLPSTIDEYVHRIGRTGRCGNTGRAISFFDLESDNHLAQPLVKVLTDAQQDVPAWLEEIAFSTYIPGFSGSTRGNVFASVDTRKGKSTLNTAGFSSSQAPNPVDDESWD
Chain of UniProt O76075 (O76075 whole entry, looked up): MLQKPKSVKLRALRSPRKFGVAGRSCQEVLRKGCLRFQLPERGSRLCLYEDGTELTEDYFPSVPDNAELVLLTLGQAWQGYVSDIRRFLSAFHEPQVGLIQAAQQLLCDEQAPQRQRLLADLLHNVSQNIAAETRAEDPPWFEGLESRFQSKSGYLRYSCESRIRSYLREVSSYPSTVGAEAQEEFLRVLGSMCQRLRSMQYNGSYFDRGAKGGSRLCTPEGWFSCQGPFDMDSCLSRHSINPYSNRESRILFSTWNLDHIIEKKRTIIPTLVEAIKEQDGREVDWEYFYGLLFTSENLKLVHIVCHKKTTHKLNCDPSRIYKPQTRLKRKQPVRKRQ

Row | Target | log2 fold change [1] | log2 fold change [2] | log2 fold change [3] | log2 fold change [4] | log2 fold change [5]
1 | CWC27 (UniProt Q6UX04) | -0.039 (inactive) | 0.097 (inactive) | 0.103 (inactive) | -0.03 (inactive) | -0.001 (inactive)
2 | FADS3 (UniProt Q9Y5Q0) | 0.027 (inactive) | 0.023 (inactive) | 0.026 (inactive) | 0.025 (inactive) | -0.007 (inactive)
3 | EXOC7 (UniProt Q9UPT5) | -0.063 (inactive) | -0.001 (inactive) | 0.035 (inactive) | 0.07 (inactive) | -0.014 (inactive)
4 | EEF1A1 (UniProt P68104) | 0.112 (inactive) | 0.212 (inactive) | -0.097 (inactive) | 0.125 (inactive) | -0.471 (inactive)
5 | FAM177A1 isoform 2 (UniProt Q8N128) | -0.073 (inactive) | 0.047 (inactive) | 0.17 (inactive) | -0.002 (inactive) | 0.028 (inactive)
6 | DBNL isoform 3 (UniProt Q9UJU6) | -0.096 (inactive) | 0.002 (inactive) | 0.045 (inactive) | 0.029 (inactive) | 0.01 (inactive)
7 | DNAJB1 (UniProt M0R128) | -0.843 (active) | 0.006 (inactive) | 0.106 (inactive) | 0.078 (inactive) | 0.061 (inactive)
8 | DNAH10 (UniProt Q8IVF4) | 0.09 (inactive) | 0.103 (inactive) | 0.062 (inactive) | -0.131 (inactive) | 0.031 (inactive)
9 | EXOC1 (UniProt Q9NV70) | -0.095 (inactive) | 0.021 (inactive) | 0.121 (inactive) | 0.027 (inactive) | -0.075 (inactive)
10 | EPHX2 (UniProt P34913) | -0.015 (inactive) | 0.091 (inactive) | 0.052 (inactive) | 0.143 (inactive) | -0.002 (inactive)
11 | CTNNB1 (UniProt P35222) | -0.039 (inactive) | 0.101 (inactive) | 0.312 (inactive) | -0.062 (inactive) | -0.149 (inactive)
12 | DOCK8 (UniProt Q8NF50) | 0.096 (inactive) | -0.223 (inactive) | -0.01 (inactive) | 0.152 (inactive) | -0.087 (inactive)
13 | DBT (UniProt P11182) | -0.003 (inactive) | -0.004 (inactive) | 0.012 (inactive) | 0.062 (inactive) | 0.007 (inactive)
14 | DDX39A (UniProt O00148) | -0.174 (inactive) | 0.063 (inactive) | 0.025 (inactive) | 0.015 (inactive) | -0.01 (inactive)
15 | DNAJC7 (UniProt Q99615) | -0.045 (inactive) | 0.043 (inactive) | 0.072 (inactive) | -0.013 (inactive) | 0 (inactive)
16 | DDX4 (UniProt Q9NQI0) | 0.052 (inactive) | -0.11 (inactive) | 0.213 (inactive) | 0.274 (inactive) | 0.001 (inactive)
17 | DFFB (UniProt O76075) | -0.027 (inactive) | 0.099 (inactive) | 0.048 (inactive) | 0.202 (inactive) | 0.049 (inactive)
18 | DHCR24 (UniProt Q15392) | 0.099 (inactive) | -0.035 (inactive) | 0.14 (inactive) | 0.036 (inactive) | -0.012 (inactive)
19 | DNAJC1 (UniProt Q96KC8) | -0.024 (inactive) | 0.054 (inactive) | 0.08 (inactive) | -0.015 (inactive) | 0.052 (inactive)
20 | DCAF16 (UniProt Q9NXF7) | 0.06 (inactive) | 0.056 (inactive) | 0.079 (inactive) | 0.032 (inactive) | -0.032 (inactive)
21 | DSN1 (UniProt Q9H410) | 0.02 (inactive) | 0.016 (inactive) | 0.059 (inactive) | 0.045 (inactive) | -0.054 (inactive)
22 | DAB2 (UniProt P98082) | -0.039 (inactive) | 0.051 (inactive) | 0.1 (inactive) | 0.121 (inactive) | 0.094 (inactive)
23 | FAM114A2 (UniProt Q9NRY5) | -0.046 (inactive) | 0.047 (inactive) | 0.018 (inactive) | 0.033 (inactive) | 0.006 (inactive)
24 | ECPAS (UniProt Q5VYK3) | -0.127 (inactive) | 0.047 (inactive) | 0.112 (inactive) | -0.032 (inactive) | -0.01 (inactive)
25 | ELOVL5 isoform 2 (UniProt Q9NYP7) | -0.056 (inactive) | 0.021 (inactive) | 0.016 (inactive) | -0.074 (inactive) | 0.033 (inactive)
